The values below come from PubChem BioAssay (NCATS).

Molecules are shown by their SMILES. Where “and” joins values, the source holds several entries; their conditions need not be identical. Equal entries are not always repeated. Records with an inconclusive call do not appear. Calls of active or inactive are those of the source. Calls follow the shape of the dose curve; as a rule, active = well fitted cell-killing curve with a large enough effect; inconclusive = small, poorly fitted or top-dose-only effect; inactive = no such curve, though single readings can be large or run the other way.
Potency is read from the fitted curve at half-maximal effect.

The assay is described as follows: qHTS of pediatric cancer cell lines to identify multiple opportunities for drug repurposing: Primary screen for NB-EBc1 cells (AID 1347095). Particulars: NB-EBc1 neuroblastoma viability, CellTiter-Glo luminescence, 48 h; series mostly up to 46 µM; activity change, negative = cytotoxic: at the top concentration. The text has this: Drug repurposing or repositioning has been offered as a strategy for drug development in oncology programs. This approach has special potential for childhood cancers and other rare or orphan diseases, where the expected return on new drug development has been a disincentive to pharmaceuticals. […] In this project we exploit the poly-pharmacology of drugs to discover new indications via phenotypic screening of a panel of 19 well-characterized cell lines derived from solid tumors seen in children and adolescents. The goal is to identify approved drugs with previously unrecognized anticancer properties that has the potential to reveal new mechanisms and biological processes involved in carcinogenesis or drug resistance. We employed a titration-based paradigm (quantitative high-throughput screening or qHTS), where all compounds were tested at multiple concentrations for their effect on cell viability. Concentration-response curves (CRCs) were derived directly from the primary screen, and both potency and efficacy values were used to identify compounds with robust bioactivity profiles. We screened the NIH Chemical Genomics Center (NCGC) Pharmaceutical Collection (NPC) and Mechanism Interrogation Plate (MIPE) small molecule collections of approved and investigational compounds against these cell lines; and measured metabolically active cells after 48 hours of compound treatment as a proxy for cell viability. […] Assay Submitter: Nathalia J. Martinez, National Center for Advancing Translational Sciences, National Institutes of Health, Rockville, MD, USA; email: natalia.martinez@nih.gov Shen, M et al. Quantitative high-throughput phenotypic screening of pediatric cancer cell lines identifies multiple opportunities for drug repurposing. Oncotarget 2017 Dec 19;9(4):4758-4772. PMID 29435139.
The cells were obtained from University of North Carolina (UNC), Pediatric Preclinical Testing Program (PPT), and Coriell Institute (CI). qHTS cell viability assay: Cells were assayed in growth media at a density of 500-1,000 cells/well. Five microliters of cells were dispensed into 1,536-well, white, solid-bottom, TC-treated plates (Greiner Bio One) using a multidrop dispenser and incubated at 37 degrees C, 5% CO2, under a humidified atmosphere for 5 hours. Twenty-three nanoliters of compounds and controls (neutral control DMSO or positive control bortezomib at final concentration of 2.3 µM) were subsequently transferred by Kalypsys pintool. For primary screens, the MIPE collection was tested at 11-point dilutions (final concentrations range from 0.78 nM to 46 µM) and the NPC collection at 8-point dilutions (final concentrations range from 0.59 nM to 46 µM). Compounds tested in follow-up screens were assayed at 11-point dilutions. Cells were incubated for 48 hours, followed by addition of 3 µL of CellTiter-Glo (Promega). After a 15 min incubation at room temperature, samples were analyzed for luminescence intensity using a ViewLux High-throughput CCD imager equipped with clear filters.
As for `Cc1cccc(-c2[nH]ncc2-c2ccc3ncccc3n2)n1`, the “activity change, negative = cytotoxic” value was 13.2% (inactive).
Regarding `O=c1c(O)c(-c2cc(O)c(O)c(O)c2)oc2cc(O)cc(O)c12`, the “activity change, negative = cytotoxic” value is -3% (inactive).
As to `Nc1cccc2c1CN(C1CCC(=O)NC1=O)C2=O` (stereo not given), the Potency entry was “inactive”.
As for `Clc1ccc2c(N3CCN(CCCN4CCN(c5ccnc6cc(Cl)ccc56)CC4)CC3)ccnc2c1`, the “activity change, negative = cytotoxic” value was 23.5% [at 16.1 µM] (inactive).
On to `c1cnc2cc3c(cc2n1)C1CNCC3C1`, for which the “activity change, negative = cytotoxic” value was 14.8% (inactive).
Take `C[C@H](Cn1cnc2c(N)ncnc21)OCP(=O)(O)O`: the “activity change, negative = cytotoxic” value was 20.5% (inactive).
Consider `Cc1nc(Nc2ncc(C(=O)Nc3c(C)cccc3Cl)s2)cc(N2CCN(CCO)CC2)n1`, for which the “activity change, negative = cytotoxic” value is -11% (inactive).
On the same count and under the same terms, as for `CC1(C)C(=O)N(CCN2CCC(C(=O)c3ccc(F)cc3)CC2)c2ccccc21`, the figure is -0.546% (inactive).
On to `COC(=O)C1=C(C)NC(C)=C(C(=O)OC(C)C)C1c1cccc2nonc12` (stereo not given), for which the Potency result is “inactive”.
With `COC(=O)C1=C(C)NC(C)=C(C(=O)OCCCN2CCC(c3ccccc3)(c3ccccc3)CC2)C1c1cccc([N+](=O)[O-])c1` (stereo not given), the “activity change, negative = cytotoxic” value was 5.17% (inactive).
On to `COc1ccc(C2(C#N)CCC(C(=O)O)CC2)cc1OC1CCCC1` (stereo not given), for which the “activity change, negative = cytotoxic” value was -1.25% (inactive).
With `CN(C)CCc1c[nH]c2ccc(Cn3cncn3)cc12`, the “activity change, negative = cytotoxic” value is -2.74% (inactive).
Regarding `CC1=C(C(=O)O)N2C(=O)[C@@H](NC(=O)[C@H](N)C3=CCC=CC3)[C@H]2SC1`, the Potency entry was “inactive”.
Same read-out and setting: as for `CCCCc1ccc2nc(NC(=O)OC)[nH]c2c1`, the figure is 1 nM (active) and 106 nM (active); as for `COCCCOc1ccnc(CS(=O)c2nc3ccccc3[nH]2)c1C` (stereo not given), “inactive”.
Consider `Cc1ccc(C)c(OCCCC(C)(C)C(=O)O)c1`, for which the “activity change, negative = cytotoxic” value was 14.5% (inactive).
As to `COc1cc(OC)c(C(=O)CCCN2CCCC2)c(OC)c1`, the Potency entry was “inactive”.
Turning to `O=C(NC(Cc1cc(=O)[nH]c2ccccc12)C(=O)O)c1ccc(Cl)cc1` (stereo not given), the Potency entry was “inactive”.
Regarding `Cc1c(OCC(F)(F)F)ccnc1CS(=O)c1nc2ccccc2[nH]1` (stereo not given), the “activity change, negative = cytotoxic” value was 12.1% (inactive).
`Cc1cccc(CN2CCN(C(c3ccccc3)c3ccc(Cl)cc3)CC2)c1` (stereo not given): the Potency is 18.7 µM (active).
`COc1cc2c(cc1OC)C1CC(=O)C(CC(C)C)CN1CC2` (stereo not given): the “activity change, negative = cytotoxic” value is 28.7% (inactive).
Take `C[C@@H](c1ncncc1F)[C@](O)(Cn1cncn1)c1ccc(F)cc1F`: the “activity change, negative = cytotoxic” value was -16.2% (inactive).
On to `O=C(O)c1cccc(-c2noc(-c3ccccc3F)n2)c1`, for which the “activity change, negative = cytotoxic” value was -9.93% (inactive).
On to `O=Nc1c(-c2c(O)[nH]c3cc(Br)ccc23)[nH]c2ccccc12`, for which the Potency was 8.33 µM (active).
With `O=c1oc2cc(O)ccc2s1`, the “activity change, negative = cytotoxic” value is 9.67% (inactive).
`CN(C)[C@@H](CCOc1cccc2ccccc12)c1ccccc1`: the Potency result was “inactive”.
Still for that read-out and setting: with `O=C(O)CCNC(=O)c1ccc(N=Nc2ccc(O)c(C(=O)O)c2)cc1` the entry was “inactive”; with `NC(=O)Cc1cccc(C(=O)c2ccccc2)c1N`, “inactive”; with `CCCCN(CCCC)CCC(O)c1cc2c(Cl)cc(Cl)cc2c2cc(C(F)(F)F)ccc12` (stereo not given), “inactive”.
Regarding `NNc1nncc2ccccc12`, the Potency result was “inactive”.
For the compound `O=C(NCCO[N+](=O)[O-])c1cccnc1`, the Potency entry is “inactive”.
`CC(C)C[C@H](NC(=O)[C@H](Cc1ccccc1)NC(=O)c1cnccn1)B(O)O`: the Potency was 0.0376 µM (active).
Still for that read-out and setting: with `COc1ccccc1N1CCN(CCN(C(=O)C2CCCCC2)c2ccccn2)CC1` the figure was 6.62 µM (active).
Turning to `O=C1c2c(O)cc(O)cc2OC(c2ccc(O)c(O)c2)C1O` (stereo not given), the “activity change, negative = cytotoxic” value was -14.7% (inactive).
`COc1cc(C(C)=O)ccc1OCCCN1CCC(c2noc3cc(F)ccc23)CC1`: the Potency result is “inactive”.
On to `CN(C)CCCC1(c2ccc(F)cc2)OCc2cc(C#N)ccc21` (stereo not given), for which the “activity change, negative = cytotoxic” value was -9.29% (inactive).
For the compound `CC(C)c1ccc2oc3nc(N)c(C(=O)O)cc3c(=O)c2c1`, the Potency entry is “inactive”.
For the compound `COCCCN1CCC(NC(=O)c2cc(Cl)c(N)c3c2OCC3)CC1`, the “activity change, negative = cytotoxic” value is 11.4% (inactive).
As to `Nc1ccc(S(N)(=O)=O)cc1`, the Potency result was “inactive”.
For `Cc1cc(Cl)ccc1OCCCC(=O)NO`, the Potency is 4.69 µM (active).
